Data on eight molecules can be found in PubChem BioAssay (NCI).

SMILES strings stand for the structures. Compounds without any hit were thinned out: in the full panel of roughly 83,000, 20% have a hit.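 The test compound was applied at a single concentration to cells in 96-well plates for 48 hours, and percent growth was recorded.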 Unmarked numbers belong to inactive results. Activity calls are given as the source filed them. How the source made its calls: active means growth percent below 10; inactive means the rest.

Test systems include HCT-15 colon; HT29 colon; SNB-75 CNS; SNB-19 CNS; U251 CNS; PC-3 prostate; SK-MEL-5 melanoma; UACC-62 melanoma; LOX IMVI melanoma; SK-MEL-28 melanoma; SK-MEL-2 melanoma; SN12C renal; UO-31 renal; TK-10 renal; ACHN renal; CAKI-1 renal; A498 renal; CCRF-CEM leukemia; MOLT-4 leukemia; EKVX NSCLC.
Assay in all cases: NCI-60 one-dose screen, 48 h (100 = growth as untreated, 0 = no growth, -100 = all killed)
Holding throughout (conditions): 10 µM unless noted

On to `CN1CCN(c2ccc3nc(-c4cc(C(C)(C)C)c(O)c(C(C)(C)C)c4)[nH]c3c2)CC1`, for which the growth with HCT-15 colon is -35.3% (active); with HT29 colon, 6.14% (active); with SNB-75 CNS, 58.8%; with SNB-19 CNS, 73.6%; in the test on U251 CNS, 16.5%; with PC-3 prostate it was 58.7%. Also, the growth is 74.9% with SK-MEL-5 melanoma; 63.5% with UACC-62 melanoma; -37.3% (active) in the test with LOX IMVI melanoma; 57% with SK-MEL-28 melanoma; 82.5% in the test on SK-MEL-2 melanoma; 88.2% in the test on SN12C renal. The growth is 61.3% in the test on UO-31 renal; 90.5% in the test on TK-10 renal; 87.3% in the test with ACHN renal; 68.6% with CAKI-1 renal; 90.5% in the test on A498 renal; 14.5% in the test with CCRF-CEM leukemia. In addition, in the test on MOLT-4 leukemia, the growth was 39.6%.

On to `Cn1c(COC(=O)NCCN2CCOCC2)nc2c(N3CCOCC3)nc(-c3ccccc3)nc21`, for which the growth in the test with HCT-15 colon was -39.4% (active); in the test on HT29 colon it was -58.1% (active); with SNB-75 CNS it was -3.92% (active); in the test with SNB-19 CNS, 48.7%; in the test with U251 CNS it was -52.5% (active); in the test with PC-3 prostate, -71.2% (active). For the same molecule, the growth in the test with SK-MEL-5 melanoma is -93.6% (active); in the test with UACC-62 melanoma it was -93.6% (active); in the test on LOX IMVI melanoma, -87.2% (active); in the test with SK-MEL-28 melanoma, -97.6% (active); in the test on SK-MEL-2 melanoma, -59.8% (active); in the test with SN12C renal, -81.2% (active). Besides, the growth was -100% (active) in the test with UO-31 renal; -78.8% (active) in the test on TK-10 renal; -100% (active) in the test on ACHN renal; -94.8% (active) with CAKI-1 renal; 30.7% with A498 renal; -10.9% (active) with CCRF-CEM leukemia. The growth with MOLT-4 leukemia is -16.2% (active).

Turning to `COc1ccc(/C=C/c2n[nH]c3ccc(N4CCOC4=O)cc23)cc1`, the growth in the test with HCT-15 colon is 10.1%; in the test with HT29 colon, -18.6% (active); in the test with SNB-75 CNS it was -11.1% (active); with SNB-19 CNS, 18.2%; with U251 CNS it was 15.9%; in the test with PC-3 prostate, 18.5%. For the same molecule, the growth was 11.7% with SK-MEL-5 melanoma; 16.5% in the test with UACC-62 melanoma; 1.88% (active) with LOX IMVI melanoma; 33.5% in the test on SK-MEL-28 melanoma; 11.7% with SK-MEL-2 melanoma; 24% in the test with SN12C renal. The growth is -45.7% (active) in the test on UO-31 renal; -9.71% (active) in the test with TK-10 renal; 6.86% (active) in the test with ACHN renal; 4.59% (active) in the test on CAKI-1 renal; -19.6% (active) with A498 renal; -17% (active) in the test on CCRF-CEM leukemia. In addition, in the test on MOLT-4 leukemia, the growth is 4.38% (active).

Consider `CC(C)Sc1nc(NN)c(C#N)c(-c2ccccc2)n1`, for which the growth in the test on HCT-15 colon was 96.5%; in the test with HT29 colon, 111%; with SNB-75 CNS, 92.7%; with SNB-19 CNS, 95.9%; with U251 CNS it was 100%; in the test with PC-3 prostate, 85.1%. For the same molecule, the growth was 99.7% in the test on SK-MEL-5 melanoma; 90.6% with UACC-62 melanoma; 96.7% in the test on LOX IMVI melanoma; 90.4% in the test on SK-MEL-28 melanoma; 109% with SK-MEL-2 melanoma; 98.8% with SN12C renal. Besides, the growth in the test on UO-31 renal is 75.9%; in the test with TK-10 renal, 107%; with ACHN renal, 93%; with CAKI-1 renal, 93.6%; in the test on A498 renal it was 92.8%; in the test with CCRF-CEM leukemia, 94.3%. Further, in the test on MOLT-4 leukemia, the growth is 97.4%.

In the case of `CCCCCCCC(=O)Nc1nc2[nH]c(CN3CCN(Cc4cccc(I)c4)CC3)c(CN3CCN(Cc4cccc(I)c4)CC3)c2c(=O)[nH]1`, the growth in the test with HCT-15 colon was -91.5% (active); in the test with HT29 colon, -69.8% (active); in the test with SNB-75 CNS, -73.2% (active); in the test with SNB-19 CNS, -87.5% (active); with U251 CNS it was -94.6% (active); with PC-3 prostate it was -45.7% (active). For the same molecule, the growth was 2.56% (active) with SK-MEL-5 melanoma; -98.1% (active) in the test on UACC-62 melanoma; -96.6% (active) in the test on LOX IMVI melanoma; -78.1% (active) in the test on SK-MEL-28 melanoma; -34% (active) in the test with SK-MEL-2 melanoma; -44.5% (active) in the test on EKVX NSCLC. Further, the growth was -99.9% (active) in the test on UO-31 renal; -91.9% (active) with TK-10 renal; -98.9% (active) in the test on ACHN renal; 45.5% in the test on A498 renal; 1.17% (active) in the test with CCRF-CEM leukemia; -36% (active) in the test on MOLT-4 leukemia.

In the case of `COc1ccc(-n2cc(-c3cc(OC)c(OC)c(OC)c3)n(C(C)=O)c2=O)cc1`, the growth with HCT-15 colon was 94.9%; in the test with HT29 colon, 108%; with SNB-75 CNS it was 69.5%; with SNB-19 CNS, 86.1%; with U251 CNS it was 88.2%; in the test with PC-3 prostate, 94%. Besides, the growth is 6.54% (active) in the test with SK-MEL-5 melanoma; 84.1% in the test on UACC-62 melanoma; 94% in the test on LOX IMVI melanoma; 115% in the test with SK-MEL-28 melanoma; 93.2% with SK-MEL-2 melanoma; 88% in the test on EKVX NSCLC. Moreover, the growth is 77.2% with UO-31 renal; 105% in the test with TK-10 renal; 97.7% with ACHN renal; 53.7% with CAKI-1 renal; 103% in the test with MOLT-4 leukemia.

Regarding `CC1(c2ccccc2)NC(=O)N(CC(=O)Nc2cccc(I)c2)C1=O` (stereo not drawn), the growth in the test with HCT-15 colon is 92.9%; in the test with HT29 colon it was 95.9%; in the test on SNB-75 CNS it was 66.8%; with SNB-19 CNS it was 84.7%; in the test with U251 CNS, 88.7%; with PC-3 prostate, 67.9%. The growth with SK-MEL-5 melanoma was 31.1%; with UACC-62 melanoma, 74%; in the test on LOX IMVI melanoma it was 93.8%; in the test on SK-MEL-28 melanoma it was 93%; in the test with SK-MEL-2 melanoma, 77.5%; in the test with EKVX NSCLC it was 106%. The growth was 69.8% in the test with UO-31 renal; 96.1% with TK-10 renal; 91.4% in the test on ACHN renal; 72.9% with CAKI-1 renal; 70.5% in the test with A498 renal; 88.5% in the test on CCRF-CEM leukemia. Further, in the test on MOLT-4 leukemia, the growth is 85.3%.

Turning to `CCCCCCN(C)Cc1ccc(OCCOc2ccc(CN(C)CCCCCC)cc2)cc1`, the growth in the test with HCT-15 colon was 5.57% (active); in the test with HT29 colon, 1.29% (active); in the test with SNB-75 CNS, 28.8%; with SNB-19 CNS, 27.9%; in the test with U251 CNS, 7.97% (active); with PC-3 prostate, 23.9%. Also, the growth was -99.7% (active) in the test with SK-MEL-5 melanoma; -11.5% (active) in the test with UACC-62 melanoma; -95.3% (active) in the test with LOX IMVI melanoma; -68.7% (active) in the test on SK-MEL-28 melanoma; -40.8% (active) in the test with SK-MEL-2 melanoma; 55.3% in the test with EKVX NSCLC. In addition, the growth is -5.75% (active) in the test on UO-31 renal; 31.6% with TK-10 renal; 35.1% in the test with ACHN renal; 27.2% with CAKI-1 renal; 13.3% in the test with CCRF-CEM leukemia; -4.95% (active) in the test on MOLT-4 leukemia.
